Shown are actives, neighbours in structure and some others; about 20% of the full set was active somewhere.
Cycloheximide cs – Cycloheximide Counterscreen for Small Molecule Inhibitors of Shiga Toxin; hit rate 12% among 300,000; cell reporter, cycloheximide protein synthesis inhibition counterscreen; max response, %; AID 2314, 2010; in the data active means max response mostly above about 13%, no sharp cut-off; inactive means mostly below about 14%; further: read at 38.3 µM for the half of the compounds with a filed dose; 0% is about no effect
Pf growth 48h – Primary qHTS for delayed death inhibitors of the malarial parasite plastid, 48 hour incubation | P. falciparum luciferase growth in erythrocytes, 48 h | Potency, µM (series often up to 28.7 µM), for inactives: at the highest dose activity change, negative = inhibition, hits mostly inhibitors | hit rate 5.9% among 310,000 | AID 504832, 2011; further: potency means the concentration at half of the fitted maximal effect; on the % scale 0 is the no-effect control and ±100 the full control effect
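Luciferase-expressing P. falciparum in infected erythrocytes (2% hematocrit, 0.1% parasitemia final) in RPMI 1640/0.5% Albumax were exposed to compound for 48 hours at 37 C, 5% CO2; growth read as luminescence.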
HCMV antiviral – qHTS Assay for inhibitors of the human cytomegalovirus (HCMV); HFF cells, HCMV-luciferase reporter, 72 h; stronger effect = lower value; activity change, negative = inhibition, % at 57.5 µM; hit rate 4.5% among 410,000; AID 1259415, 2018; in the data active means activity change below about -60%; inconclusive means no clear call, values can overlap the other calls; inactive means above about -39%; further: on the % scale 0 is the no-effect control and ±100 the full control effect
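Steps: HFFs plated, 16 h 37C; compounds added; HCMV-luciferase added to MOI 1 PFU/cell; 72 h 37C; OneGlo reagent, 5 min room temperature; luminescence read, normalized to controls.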
Pf growth 96h – Primary qHTS for delayed death inhibitors of the malarial parasite plastid, 96 hour incubation. P. falciparum luciferase reporter growth, 96 h. Potency, µM (series often up to 28.7 µM), for inactives: at the highest dose activity change, negative = inhibition, actives largely listed as inhibitors. hit rate 6.9% among 320,000. AID 504834, 2011; further: potency means the concentration at half of the fitted maximal effect; on the % scale 0 is the no-effect control and ±100 the full control effect
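Two-generation exposure (96 h) targets delayed-death phenotype. Reporter parasites carrying integrated firefly luciferase, in red cells at 2% hematocrit and 0.05% parasitemia final, kept at 37 C, 5% CO2; luminescence loss indicates inhibition.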
Shiga inhibitor – A qHTS for Small Molecule Inhibitors of Shiga Toxin; hit rate 9.2% among 290,000; AID 2315, 2010; inhibition, % at 38.7 µM; Vero cells, Shiga toxin protein synthesis inhibition reporter; in the data active means inhibition mostly above about 28%, no sharp cut-off; inactive means mostly below about 43%; further: 0% is about no effect
The depositor's hits bear a star; ? = inconclusive; nt = not tested or not shown. Unless noted, the call rests on the fitted dose curve; in most records, active means well fitted inhibition curve with a large enough effect; inconclusive means small, poorly fitted or top-dose-only effect, or another doubt; inactive means no such curve, though single readings can be large or run the other way.

SMILES | Cycloheximide cs | Pf growth 48h | HCMV antiviral | Pf growth 96h | Shiga inhibitor
N/C(Cc1cccs1)=N\OC(=O)COc1ccc(Cl)cc1Cl | 59.1* | nt | 43.8 | 0.0% | 127.2*
Cc1ccccc1CNC(=O)c1ccccc1 | 6.2 | nt | 32.0 | 3.2% | 14.8
COC(=O)c1ccc(NC(=O)c2cccc(N3C(=O)C4C5C=CC(C6CC56)C4C3=O)c2)cc1 (stereo not given) | 33.5* | 19.6% | -39.9 | ? | 64.5*
COc1ccc(-c2noc(CSc3nc4ccccc4[nH]3)n2)cc1OC | nt | nt | -60.1* | nt | nt
CC1(C(=O)NS(=O)(=O)c2cccc(F)c2)CCN1C(=O)CCC1CCCC1 (stereo not given) | nt | nt | 20.8 | nt | nt
COc1ccc(CC(=O)Nc2nc(C)cs2)cc1 | 20.1* | 36.6% | 46.3 | ? | 29.5
Cc1ccccc1CC(=O)NCCN1CCOCC1 | -1.5 | 7.0% | 20.4 | ? | -5.9
O=C(Nc1ccc(CN2CCOCC2)cc1)c1ccco1 | 28.0* | 234.0% | 48.2 | 59.1% | 51.5*
COc1ccc(OCc2nc3c4c(-c5ccccc5)c(-c5ccccc5)oc4ncn3n2)cc1 | nt | nt | -4.2 | nt | nt
CCOC(=O)c1c(C)[nH]c(C)c1S(=O)(=O)N1CCCC(C(=O)N2CCN(c3cccc(Cl)c3)CC2)C1 (stereo not given) | nt | nt | -72.7* | nt | nt
COc1ccc(-c2nnc(SCC(=O)c3ccc(O)cc3O)o2)cc1 | 7.0 | 9.0% | 27.5 | -2.9% | 32.9*
O=C(c1ccc2c(c1)OCO2)N1CCN(c2ccc(F)cc2)CC1 | 18.5* | 23.8% | -25.6 | 11.0% | 32.7
Nc1nc(Nc2ccc(Cl)cc2Cl)nc(C(F)(F)F)n1 | 42.6* | 87.9% | 57.7 | -26.1% | 65.4*
Cc1ccc(C(=O)n2c(-c3ccccc3)cnc2SCC(=O)Nc2ccc(C)cc2C)cc1 | -2.0 | 32.3% | 4.0 | 13.9% | 48.5*
COc1ccc(C(=O)N/N=C/c2cc(Br)ccc2O)cc1OC | -1.1 | ? | -96.7* | ? | -13.1
O=C(c1ccccc1)c1ccc2nc(-c3ccco3)c(-c3ccco3)nc2c1 | 36.3* | -3.7% | 67.2 | 7.2% | 56.5*
COc1cc(C(=O)OCc2cc(=O)c(O)co2)ccc1OC(F)F | -3.0 | -7.4% | -28.3 | -28.2% | -13.0
CC(=O)Nc1ccc(NC(=O)CSC2=NCCS2)cc1 | -3.4 | 80.2% | -19.5 | -25.9% | 2.8
Cc1cccc(NC(=S)NNC(=O)c2ccccc2OC(F)F)c1 | 9.5 | -14.0% | 59.5 | nt | 15.3
CC(=O)OCC(=O)C1(O)CCC2C3CC(C)C4=CC(=O)C=CC4(C)C3=CCC21C (stereo not given) | nt | nt | 15.5 | nt | nt
Cc1nc2ccccc2n1/N=C/c1ccc([N+](=O)[O-])s1 | 1.5 | 4.15µM* | -81.8* | 4.15µM* | 12.4
CN(C)S(=O)(=O)c1cccc(NC(=O)COC(=O)c2cc3ccccc3oc2=O)c1 | 51.0* | -7.4% | -33.0 | 31.9% | 134.4*
O=C(CC(Nc1ccc(F)cc1)c1ccccc1)c1ccccc1 (stereo not given) | 31.2* | 17.5% | ? | 62.8% | 91.2*
CCOC(=O)c1[nH]cnc1C(=O)Nc1ccccc1 | 0.6 | -4.0% | -39.0 | -28.0% | 36.9
O=C(CNc1ccccc1)N/N=C/c1cn(-c2ccccc2)nc1-c1ccccc1 | 9.7* | 11.7µM* | -29.1 | ? | 54.3
SMILES | Cycloheximide cs | Pf growth 48h | HCMV antiviral | Pf growth 96h | Shiga inhibitor
O=C1Nc2ccccc2C12OC1CCCCC1O2 (stereo not given) | -0.9 | 11.7µM* | -30.1 | 3.7µM* | 11.7
O=C(O)c1cc(N/N=C/c2cccs2)ccc1Cl | 49.2* | 121.8% | nt | 134.6% | 94.7*
Cc1ccc(NC(=O)Cn2c(-c3ccc(F)cc3)cnc2SCC(=O)Nc2c(C)cccc2C)cc1 | -0.2 | 0.1% | -77.7* | 12.9% | 1.2
CCC(C(=O)Nc1sc(C(N)=O)c(C)c1C(=O)OC)c1ccccc1 (stereo not given) | -2.9 | -29.5% | 11.6 | ? | -7.3
Nc1ncnc(Nc2ccccc2C(F)(F)F)n1 | 1.3 | 11.1% | 46.5 | nt | -2.3
CCOc1ccc(C(=O)N/N=C(\c2ccccc2)c2ccccn2)cc1 | 42.3* | 13.1µM* | -98.8* | 11.7µM* | 61.4*
CC(C)c1ccc(C2=NC(c3ccncc3)=Nc3ccc(F)cc3N2)cc1 | nt | nt | -1.7 | nt | nt
CC(C)Oc1ccc(CNC(=O)c2cnc3sc(N4CCCCCC4)nn3c2=O)cc1 | nt | nt | -4.6 | nt | nt
Cc1ccc(-c2nc3scc(CCNS(=O)(=O)c4c(C)noc4C)n3n2)cc1 | nt | nt | 146.3 | nt | nt
CCC1(c2ccccc2)NC(=O)N(CC(=O)NCCN2C(=O)S/C(=C\c3cccnc3)C2=O)C1=O (stereo not given) | nt | ? | -38.7 | ? | nt
CN(N=Nc1cccc([N+](=O)[O-])c1)c1cccc([N+](=O)[O-])c1 | 33.3* | 44.6% | 63.9 | 94.7% | 108.8*
O=C(COc1coc(CN2CCN(c3ccc(F)cc3)CC2)cc1=O)NC1CCCCC1 | nt | nt | -39.5 | nt | nt
NC(=O)c1ccc(Oc2ccc(Cl)cc2)c([N+](=O)[O-])c1 | -0.1 | -2.4% | 119.8 | -4.3% | -2.3
Clc1ccc2[nH]c3c(c2c1)CCc1cn[nH]c1-3 | 28.6* | 0.0% | -23.4 | 64.2% | 70.3*
Oc1ccc(C[C@@H]2CNCCN2CCCCC2CCCCC2)cc1 | nt | ? | -8.1 | ? | nt
CC(=O)c1cccc(NC(=S)NC(=O)c2ccccc2Br)c1 | 2.9 | 12.7% | -35.0 | -8.8% | 5.1
CC(=O)c1cccc(NC(=S)N2CCc3ccccc32)c1 | 62.8* | 58.0% | 49.3 | 17.8% | 156.8*
Cc1nc(N2CCOCC2)[nH]c(=O)c1CCC(C)C | 7.8 | 8.2% | 16.4 | nt | 25.9
Fc1ccc(N/N=C(/c2ccccc2)c2ccccn2)cc1 | 30.4* | ? | -60.8* | 5.22µM* | 13.0
C/C(N)=C(/C#N)C(=O)CSc1nnc(-c2ccc3c(c2)OCO3)o1 | 43.6* | 194.5% | 53.1 | nt | 99.3*
COc1ccc(N2CCN(C(=O)c3ccc4ccccc4n3)CC2)cc1 | -2.0 | -8.3% | 118.7 | -3.5% | -6.0
COc1ccc(N2CCN(C(=O)Cn3cnc4sc(C)c(S(=O)(=O)N5CCC(C)CC5)c4c3=O)CC2)cc1 | nt | nt | -2.2 | nt | nt
CC(C)(C)c1ccc(OCC(=O)N2CCN(c3ccccn3)CC2)cc1 | nt | ? | -94.3* | ? | nt
Cc1csc(NC(=O)c2ccc(Cl)nc2)n1 | 46.6* | nt | 109.1 | 101.8% | 56.6*
O=C(/C=C/c1ccc(Cl)cc1)Nc1ccccc1N1CCOCC1 | 0.5 | 33.9% | -21.0 | 14.7µM* | 10.9
SMILES | Cycloheximide cs | Pf growth 48h | HCMV antiviral | Pf growth 96h | Shiga inhibitor
O=C(CCl)N1CCN(S(=O)(=O)c2ccc3c(c2)CCC3)CC1 | nt | 2.33µM* | -79.9* | ? | nt
O=C(COC(=O)c1cc2ccccc2oc1=O)Nc1ccc(F)cc1F | 51.5* | 53.6% | 0.0 | 53.3% | 118.0*
O=C(OCc1ccc([N+](=O)[O-])cc1)C1CC(=O)N(CCc2ccccc2)C1 (stereo not given) | nt | -0.1% | -6.0 | 78.6% | nt
COc1ccc(C(=O)N2CCN(c3ccc(N4CCOCC4)nn3)CC2)cc1OC | nt | ? | -10.9 | ? | nt
Cc1ccc(C)c(NS(=O)(=O)c2cc(C(=O)NCc3ccncc3)ccc2C)c1 | -1.0 | 17.4% | -68.7* | 0.9% | -8.8
O=C(Cc1c[nH]c2ccccc12)NCc1ccco1 | 1.7 | -12.7% | ? | 21.5% | -12.5
CC(C)NC(=O)c1ccc(COCC(F)(F)C(F)F)cc1 | 21.8 | nt | 19.1 | 13.1µM* | 19.2

High-throughput results as filed in PubChem.
